In ChEMBL document CHEMBL3988442, “University of Dundee, Small-Polar-MMV Screening Library” (2021):

biological target: AMP-activated protein kinase, AMPK (Homo sapiens) (UniProt P54646+O43741+P54619+Q9UGJ0+Q9Y478+Q13131+Q9UGI9); experiment: AMP-dependent Kinase enzyme assay. An in vitro enzyme assay that detects ADP turnover that is directly proportional to AMPK activity. This uses naive AMPK that is activated during the assay with MK-8722; format: functional; design: scale not given: direction of the effect not stated beside the values; settings: 30 µM

Row | SMILES | Percent Effect [%]
1 | c1cncc(OC2CCN(CCn3cc4ccccc4n3)CC2)c1 | 13.1
2 | CC(O)CN1CCN(Cc2coc(-c3ccccc3)n2)CC1 (stereo not given) | -7.2
3 | CC1CN(Cc2cccc(CNC3CCCC3)c2)CCO1 (stereo not given) | 2.35
4 | O=C1CCC2(CCNCC2)CN1Cc1nncn1CCc1ccccc1 | 14.9
5 | CCn1ccnc1CNCc1ccc(C)cc1OC(C)(C)C | 25.5
6 | COCCN(Cc1sccc1C)C(=O)c1c(O)cccc1F | 0.607
7 | Cc1noc(C2CCCN(Cn3cc(Cl)cn3)C2)n1 (stereo not given) | 10.4
8 | COCC1(C(=O)N[C@H]2CN(c3noc(C)n3)C[C@@H]2C2CC2)CCC1 | -1.21
9 | Cn1ccc(N2CCCC(NC(=O)c3ccc(Cl)o3)C2=O)n1 (stereo not given) | 3.82
10 | Cn1ccc(C(=O)N2CCCC2c2cc(CCO)[nH]n2)n1 (stereo not given) | 21.2
11 | CCn1nc(C)c(NC(=O)CN(C)C(C)c2nccs2)c1C (stereo not given) | -6.11
12 | CC(C)c1ccc(/C=C/CC(=O)NC2CCN(C(N)=O)C2)cc1 (stereo not given) | 1.32
13 | CN(C)c1cccc(C(=O)Nc2cnn(CC(N)=O)c2)c1 | 3.58
14 | Cc1ncsc1CCN(C)C(=O)CCc1nc2cccnc2n1C | -7.17
15 | Cc1c(F)cccc1S(=O)(=O)N(C)CC(C)O (stereo not given) | 1.59
16 | CCc1ccc(CC)c(NCc2cnc(N3CCOCC3)nc2)c1 | -6.68
17 | CC1(c2ncc(CN3CCOCC3)cn2)CCCCO1 (stereo not given) | 9.84
18 | O=C(CCn1ccc2ncccc2c1=O)N1CCCC1 | -3.54
19 | COCCn1ccnc1C1CCCN(C(=O)CSc2nnc(C)o2)C1 (stereo not given) | 1.51
20 | O=C1OCCCN1Cc1nc(-c2ccncc2)no1 | -2.07

Row | SMILES | Percent Effect [%]
21 | COC(=O)CC1CSCCN1C(=O)CCc1c(C)nn(C)c1C (stereo not given) | 5.71
22 | COc1ncc(NCc2cc(C#N)cs2)cc1C(N)=O | 6.61
23 | COc1cccc(C(=O)N2CCN(C(=O)CCCc3cn[nH]c3)CC2)c1 | -1.35
24 | FC(F)(F)c1nc(NC2CCc3ncnn3C2)c2ccccc2n1 (stereo not given) | -0.0839
25 | Cc1cn[nH]c1C1COCCN1Cc1ccsc1 (stereo not given) | 14.3
26 | Cc1cc(CNC(=O)NCCCC(=O)N2CCc3ccccc32)no1 | -2.98
27 | COc1ncccc1-c1cc(C(=O)NC2CC2)ccn1 | -1.79
28 | Fc1ccc(OCCCNC2=NCCCN2)cc1 | 0.73
29 | Cc1ccccc1-n1cc(CN(C)C[C@@H]2CCCN3CCCC[C@H]23)cn1 | -2.73
30 | CC(C)[C@H]1CN(Cc2nccn2C)C[C@@H]1NC(=O)COCC(N)=O | 9.37
31 | CCN(CC)S(=O)(=O)NCC1Cc2ccccc2O1 (stereo not given) | -0.544
32 | CN(Cc1ccccc1F)Cc1cc2c(cc1Br)OCCO2 | -3.17
33 | CC(=O)N[C@H]1CCO[C@@H](c2cccc(NC(=O)Cc3ccccc3)c2)C1 | 7.18
34 | O=C(COCC1CCCO1)N(Cc1cccnc1)c1ccc(F)cc1 (stereo not given) | -8.95
35 | NC(=O)c1cc2c(nc1CC1CCCCO1)CCC2 (stereo not given) | -4.87
36 | c1cnc(N2CCCC(Cc3nccs3)C2)nc1 (stereo not given) | 0.818
37 | COc1cccc(NC(=O)CN(C(C)C)C2CC2)c1 | -0.663
38 | O=C(NCCc1cc(N2CCOCC2)nc(NC2CC2)n1)C1CCCO1 (stereo not given) | -0.703
39 | CCCC1c2ccccc2CCN1CCS(C)(=O)=O (stereo not given) | -0.239
40 | C[C@H](O)c1cnn(-c2ccccc2)c1 | 3.7
